# “And” between values parts separate entries of the source, which are not always exact repeats. Identical values can stand only once. Inconclusive results are not listed. Where a call stands in place of a potency, no number is given. Where a structure was tested more than once in an assay, its records may differ in their call. The source made the active and inactive calls. Unless noted, calls come from the whole dose curve; as a rule, active = well fitted curve in the direction sought with a large enough effect in the repeat runs; inconclusive = weak or mixed curves; inactive = no such curve, though single readings can be large; an effect the other way counts as inactive or inconclusive.
# How the values were obtained:
# [1] = biological target: Thyrotropin receptor (Homo sapiens) (UniProt P16473); assay: qHTS assay to identify small molecule antagonists of the thyroid stimulating hormone receptor (TSHR) signaling pathway (AID 1259385; calls by dose curve; note: nearly all actives have a fitted effect of over 20% in size)
# Summary of the method: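 Antagonist mode: compound-treated TSHR-expressing HEK293 cells were stimulated with 1.5 ng/mL TSH (final) in presence of Ro20-1724 for 30 min at RT. HTRF cAMP detection after 1 h; each compound tested at 15 concentrations, triplicate.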
# [2] = qHTS assay to identify small molecule agonists of the estrogen receptor alpha (ER-alpha) signaling pathway in the presence of an antagonist - cell viability counter screen (AID 1259386);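 note: series mostly up to about 92 µM; cells exposed to compounds for 22 h at 37 °C before the viability read; nearly all actives have a fitted effect of over 30% in size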
# Summary of the method: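 Cytotoxicity was measured in parallel with the ERE-luciferase agonist screen, in the same wells. The cells were VM7Luc4E2, which endogenously express ER-alpha, and treatment was with compounds plus 10.0nM ICI-182,780 for 22hr.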
# [3] = biological target: Progesterone receptor (Homo sapiens) (UniProt P06401); assay: qHTS assay to identify small molecule agonists of the progesterone receptor (PR) signaling pathway (AID 1346784; calls by dose curve; note: nearly all actives have a fitted effect of over 30% in size)
# Summary of the method: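 Using charcoal-stripped serum (2%) to limit endogenous steroids, PR-UAS-bla HEK 293T cells received compounds for 16 hr at 37C after 6 hr plating; beta-lactamase FRET fluorescence was recorded following 2 hr substrate loading at room temperature.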
# [4] = qHTS assay to identify small molecule antagonists of the progesterone receptor (PR) signaling pathway - cell viability counter screen (AID 1346798); note: series mostly up to about 92 µM; nearly all actives have a fitted effect of over 50% in size
# Summary of the method: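 ATP content as viability readout: CellTiter-Glo luminescence, 30 min room temperature, in PR-UAS-bla HEK293T cells after 16 hr compound/R5020 treatment at 37C and 5% CO2.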
# [5] = qHTS assay to identify small molecule antagonists of the TGF-beta/Smad signaling pathway - cell viability counter screen (AID 1346824); note: nearly all actives have a fitted effect of over 50% in size
# Summary of the method: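 Cytotoxicity counter-screen run in the same wells as the beta-lactamase Smad reporter read: CellTiter-Glo luminescence after 30 min at room temperature. HEK 293T SBE-bla cells had 5 hr compound exposure at 37 C with TGF-beta1 (0.25 ng/mL stock).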
# [6] = qHTS assay to identify small molecule agonists of the TGF-beta/Smad signaling pathway - cell viability counter screen (AID 1346829); note: top concentration of the series differs between compounds; nearly all actives have a fitted effect of over 45% in size
# Summary of the method: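 SBE-bla HEK 293T cells plated overnight, compound exposure 5 hr at 37 C. Viability read in the same wells by CellTiter-Glo luminescence after 30 min at room temperature, following the beta-lactamase read.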
# [7] = qHTS assay to identify small molecule agonists of the TGF-beta/Smad signaling pathway (AID 1346859; active = well fitted activation curve with a large enough effect in the signal ratio in the repeat runs, not every such curve was filed as active; the % refers to the signal ratio; note: series mostly up to about 77 µM)
# Summary of the method: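 Stable Smad binding element-beta-lactamase HEK 293T cells; 5 hr compound exposure at 37 C under 5% CO2; 2 hr room-temperature substrate step; fluorescence excited at 405 nm, collected at 460 nm and 530 nm.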
# [8] = biological target: Thyrotropin-releasing hormone receptor (Homo sapiens) (UniProt P34981); assay: qHTS assay to identify small molecule antagonists of the thyrotropin-releasing hormone receptor (TRHR) signaling pathway (AID 1346877; active = well fitted inhibition curve with a large enough effect in the repeat runs, not every such curve was filed as active; note: potency is the fitted concentration of half-maximal effect)
# Summary of the method: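 Antagonism is measured as suppression of the calcium response to 1 nM TRH in TRHR-HEK293 cells that have been dye-loaded for 2 h at 37 °C after overnight plating. Each compound is tested at 15 concentrations in triplicate.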
# [9] = biological target: Progesterone receptor (Homo sapiens) (UniProt P06401); assay: qHTS assay to identify small molecule antagonists of the progesterone receptor (PR) signaling pathway (AID 1346795; active = well fitted inhibition curve with a large enough effect in the signal ratio in the repeat runs, not every such curve was filed as active; the % refers to the signal ratio)
# Summary of the method: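 Inhibition of R5020-induced (1 nM final) beta-lactamase reporter signal in PR-UAS-bla HEK293T cells was scored by FRET fluorescence after overnight (16 hr) compound treatment.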
# [10] = qHTS assay to identify small molecule agonists of the progesterone receptor (PR) signaling pathway - cell viability counter screen (AID 1346799; calls by dose curve; note: nearly all actives have a fitted effect of over 45% in size)
# Summary of the method: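 Cytotoxicity in PR-bla HEK293T cells: 16 h compound, 37C; CellTiter-Glo added post-FRET read; luminescence after 30 min RT.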
# Sequence of Thyrotropin-releasing hormone receptor (Homo sapiens) (P34981 whole entry, looked up): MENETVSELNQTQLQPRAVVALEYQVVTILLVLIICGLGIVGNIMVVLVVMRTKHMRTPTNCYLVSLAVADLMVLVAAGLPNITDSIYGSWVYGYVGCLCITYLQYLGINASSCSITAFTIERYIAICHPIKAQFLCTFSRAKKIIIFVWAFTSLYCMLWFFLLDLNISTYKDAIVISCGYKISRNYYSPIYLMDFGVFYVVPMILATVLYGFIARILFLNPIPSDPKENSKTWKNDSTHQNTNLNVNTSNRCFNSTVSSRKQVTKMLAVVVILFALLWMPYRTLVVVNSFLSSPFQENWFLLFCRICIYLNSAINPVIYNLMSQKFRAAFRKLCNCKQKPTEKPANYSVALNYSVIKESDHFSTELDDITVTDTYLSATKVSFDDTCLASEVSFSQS
# Sequence of Progesterone receptor (Homo sapiens) (P06401 whole entry, looked up): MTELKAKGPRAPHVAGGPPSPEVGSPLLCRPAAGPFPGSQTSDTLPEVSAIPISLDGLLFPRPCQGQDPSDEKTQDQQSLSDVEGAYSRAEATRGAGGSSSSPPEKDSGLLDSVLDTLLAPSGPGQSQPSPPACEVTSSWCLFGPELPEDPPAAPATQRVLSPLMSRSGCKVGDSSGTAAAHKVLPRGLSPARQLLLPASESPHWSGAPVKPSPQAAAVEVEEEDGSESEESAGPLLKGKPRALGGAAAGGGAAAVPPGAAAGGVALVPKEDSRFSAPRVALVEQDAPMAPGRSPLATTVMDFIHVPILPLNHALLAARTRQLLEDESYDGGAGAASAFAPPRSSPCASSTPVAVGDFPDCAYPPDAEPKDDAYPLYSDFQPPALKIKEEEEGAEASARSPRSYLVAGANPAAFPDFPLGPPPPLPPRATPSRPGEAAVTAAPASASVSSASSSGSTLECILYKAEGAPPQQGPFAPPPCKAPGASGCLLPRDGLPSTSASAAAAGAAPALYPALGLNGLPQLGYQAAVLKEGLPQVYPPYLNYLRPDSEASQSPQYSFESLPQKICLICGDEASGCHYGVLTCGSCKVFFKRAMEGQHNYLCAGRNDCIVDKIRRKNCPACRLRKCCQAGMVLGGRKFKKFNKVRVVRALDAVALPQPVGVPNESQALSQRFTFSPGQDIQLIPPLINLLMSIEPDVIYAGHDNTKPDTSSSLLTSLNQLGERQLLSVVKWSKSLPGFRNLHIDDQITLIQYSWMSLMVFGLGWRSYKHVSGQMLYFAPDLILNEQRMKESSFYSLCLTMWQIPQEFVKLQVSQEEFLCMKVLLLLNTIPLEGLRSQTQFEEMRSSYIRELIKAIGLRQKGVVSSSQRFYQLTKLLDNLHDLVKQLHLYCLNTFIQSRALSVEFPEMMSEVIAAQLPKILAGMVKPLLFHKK
# Sequence of Thyrotropin receptor (Homo sapiens) (P16473 whole entry, looked up): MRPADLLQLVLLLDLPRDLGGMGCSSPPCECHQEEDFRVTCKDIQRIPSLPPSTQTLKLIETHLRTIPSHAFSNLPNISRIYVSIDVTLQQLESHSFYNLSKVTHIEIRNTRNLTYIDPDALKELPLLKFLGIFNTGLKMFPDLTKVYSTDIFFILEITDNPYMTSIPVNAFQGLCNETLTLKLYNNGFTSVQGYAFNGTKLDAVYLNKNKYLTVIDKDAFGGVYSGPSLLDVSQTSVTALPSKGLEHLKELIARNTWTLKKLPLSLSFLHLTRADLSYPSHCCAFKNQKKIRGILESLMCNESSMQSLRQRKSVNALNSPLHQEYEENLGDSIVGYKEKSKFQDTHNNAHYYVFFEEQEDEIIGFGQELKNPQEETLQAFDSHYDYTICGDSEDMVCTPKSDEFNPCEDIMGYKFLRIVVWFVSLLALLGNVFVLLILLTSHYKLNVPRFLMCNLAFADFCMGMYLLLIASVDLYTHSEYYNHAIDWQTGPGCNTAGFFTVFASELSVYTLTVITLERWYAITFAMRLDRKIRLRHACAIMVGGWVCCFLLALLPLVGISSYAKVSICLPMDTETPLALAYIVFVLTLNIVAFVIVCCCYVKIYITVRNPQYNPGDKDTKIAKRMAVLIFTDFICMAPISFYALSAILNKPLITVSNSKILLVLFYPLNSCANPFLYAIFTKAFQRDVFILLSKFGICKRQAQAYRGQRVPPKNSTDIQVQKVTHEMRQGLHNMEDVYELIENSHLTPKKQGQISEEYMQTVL
Structure (SMILES),outcome [1],Potency [2],Potency [3],Potency [4],outcome [5],Potency [6],outcome [7],Potency [8],Potency [9],Potency [10]
CC#Cc1cc(C)nc(Nc2ccccc2)n1,inactive,inactive,inactive,inactive,inactive,inactive,inactive,inactive,–,–
CC(C)(N)Cc1ccc(Cl)cc1,inactive,inactive,–,–,inactive,inactive,inactive,–,inactive,–
CC(=O)CN(CC(C)=O)N=O,inactive,inactive,inactive,inactive,inactive,inactive,inactive,inactive,–,–
CCN[C@H](C)Cc1cccc(C(F)(F)F)c1,inactive,–,inactive,–,inactive,inactive,inactive,inactive,inactive,–
O=C(NC(O)C(Cl)(Cl)Cl)NC(O)C(Cl)(Cl)Cl (configuration not stated),–,inactive,inactive,inactive,inactive,inactive,inactive,inactive,inactive,inactive
CC1=C2[C@H]3OC(=O)[C@@H](C)[C@@H]3CC[C@@]2(C)C=CC1=O,–,inactive,inactive,inactive,inactive,inactive,inactive,inactive,inactive,inactive
COC(=O)[C@@H](N)CCCN/C(N)=N/[N+](=O)[O-],inactive,inactive,inactive,–,inactive,inactive,inactive,inactive,–,inactive
ClCC1CO1 (configuration not stated),inactive,inactive,–,inactive,inactive,inactive,inactive,inactive,–,inactive
CCOC(=O)NC(C)(C)Cc1ccc(Cl)cc1,–,inactive,inactive,inactive,inactive,inactive,inactive,–,inactive,inactive
[P]#[In],inactive,inactive,–,inactive,inactive,inactive,inactive,inactive,–,inactive
CCOC(=O)COc1ccc(Cl)cc1Cl,inactive,inactive,inactive,inactive,inactive,–,–,inactive,–,–
O=C1C2CC=CCC2C(=O)N1SC(Cl)(Cl)Cl (configuration not stated),inactive,inactive,inactive,–,inactive,–,inactive,inactive and 33.3 µM (active),–,–
N=C(N)[Se],inactive,–,inactive,inactive,inactive,–,inactive,–,–,–
CON(C)C(=O)Nc1ccc(Br)c(Cl)c1,inactive,inactive,inactive,–,inactive,inactive,inactive,inactive,–,inactive
CC(C)(C)C(=O)Cl,inactive,inactive,–,inactive,inactive,inactive,inactive,inactive,–,inactive
